CD11b adhes inh = blocks human CD11b/CD18 adhesion to fibrinogen; P05107+P11215; K562 CD11b/CD18 adhesion to fibrinogen, ATPlite luminescence; Mn2+ added to activate the integrin; inhibition, % at 10 µM; hit rate 0.54% among 93,000;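 active = primary inhibition of 50% or more at 10 µM, then 40% or more on retest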
CYP2C9 inhib = inhibitors of human CYP2C9. CYP2C9 Supersomes, luciferin-H conversion, luminescence. inhibition, % at 5 µM. AID 777. hit rate 20% among 96,000;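 active = blocking of liver enzyme CYP2C9 beyond about 50% at 5 µM, limit read from the data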
Target sequence (P11712 whole entry, looked up): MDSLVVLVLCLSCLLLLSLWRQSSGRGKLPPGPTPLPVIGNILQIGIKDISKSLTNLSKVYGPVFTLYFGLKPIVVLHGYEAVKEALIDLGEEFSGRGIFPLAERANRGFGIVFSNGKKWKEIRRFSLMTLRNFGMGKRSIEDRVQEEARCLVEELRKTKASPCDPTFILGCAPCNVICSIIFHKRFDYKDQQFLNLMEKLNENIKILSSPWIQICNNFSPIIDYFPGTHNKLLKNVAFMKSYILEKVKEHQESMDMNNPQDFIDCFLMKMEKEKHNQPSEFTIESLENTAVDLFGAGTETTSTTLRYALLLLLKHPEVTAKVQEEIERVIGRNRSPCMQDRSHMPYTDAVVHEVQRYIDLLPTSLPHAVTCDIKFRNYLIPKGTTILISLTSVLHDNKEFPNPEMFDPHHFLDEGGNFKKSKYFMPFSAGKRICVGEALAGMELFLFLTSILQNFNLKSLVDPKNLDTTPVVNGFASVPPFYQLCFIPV
CYP2C19 inhib = human CYP2C19 inhibition. CYP2C19 Supersomes, luciferin-H EGE luminescence, 30 min. P33261. inhibition, % at 5 µM. hit rate 21% among 96,000;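 active = CYP2C19 inhibition above a set limit at 5 µM in the primary screen, cut at about 50% in these data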
CYP2C19 act = increases human CYP2C19 enzyme activity. P33261. recombinant CYP2C19, luciferin-H EGE luminescence; hits give high values; 0 = fully inhibited enzyme, 1 = untreated enzyme. activation factor at 5 µM. 96,000 tested, under 10 active. AID 1025;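 active = activation factor of at least 2 at 5 µM in the primary screen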
CD11b adhes enh = increases human CD11b/CD18 adhesion to fibrinogen; P05107+P11215; K562 CD11b/CD18 adhesion to fibrinogen, ATPlite luminescence; activation, % at 10 µM; hit rate 0.07% among 93,000; AID 1499;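 active = 10 µM primary screen giving 50% or more activity, confirmed by 40% or more on retest at that dose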
CYP2C9 act = CYP2C9 (human) activation | P11712 | recombinant CYP2C9, luciferin-H conversion, luminescence; hits give high values; factor 1 = untreated enzyme, 0 = blocked | hit rate 1.4% among 96,000 | activation factor at 5 µM | AID 1024;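 active = activation factor of 2 or more for CYP2C9 at a 5 µM dose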
Of the large screens only hits and unclear results are named; the others gave an inactive call. An excerpt weighted towards active compounds, which were near 28% of everything screened.

COc1ccc(CSCC(=O)N/N=C/c2ccccc2OCc2ccccc2)cc1	none
O=C1C(=C2CCCCC2)SC(=S)N1Cc1ccco1	CYP2C19 inhib 59.9
CCCc1[nH]nc2c1C(c1ccc(O)c(OC)c1)C(C#N)=C(N)O2 (centres undefined)	CYP2C19 inhib 60.3
CC(NC(=O)CCOc1ccccc1)c1ccccc1 (centres undefined)	CYP2C19 inhib 94.9
O=S(=O)(NCC(c1cccnc1)N1CCN(c2ccccc2)CC1)c1cc(F)ccc1F (centres undefined)	none
Nc1nc(CN2CCN(c3ccccn3)CC2)nc(Nc2ccc(Cl)cc2)n1	CYP2C9 inhib 68
S=C(Nc1cccc(Cl)c1Cl)Nn1cnnc1	none (no result: CYP2C9 inhib, CYP2C19 inhib, CYP2C19 act, CYP2C9 act)
Cc1cccc(OCCCC(=O)N2CCCc3ccccc32)c1C	CYP2C19 inhib 83
CCc1ccc2oc(=O)cc(CN3CCN(c4ccc(F)cc4)CC3)c2c1	CYP2C19 inhib 51.6
Cc1ccc(-c2cnn(-c3cccc([N+](=O)[O-])c3)c2N)cc1	none (no result: CD11b adhes inh, CD11b adhes enh)
O=C1CC(N2CCN(c3cccc(C(F)(F)F)c3)CC2)C(=O)N1c1ccc(F)cc1 (centres undefined)	none (no result: CD11b adhes inh, CD11b adhes enh)
COc1ccc(Cl)cc1NC(=O)NC1CCCCC1	none
O=C(O)/C(=C\c1ccco1)NC(=O)c1cccc2ccccc12	none (no result: CD11b adhes inh, CD11b adhes enh)
CN1CCN(C(=O)C2(NC(=O)Nc3cccc(F)c3)CCCCC2)CC1	none
COc1ccc(CCC(=O)Nc2ccc(-c3noc(-c4ccc(OC)c(OC)c4)n3)cc2)cc1	CYP2C9 inhib 69
COc1ccccc1CP(=O)(c1ccccc1)c1ccccc1	none (no result: CYP2C9 inhib, CYP2C19 inhib, CYP2C19 act, CYP2C9 act)
CCS(=O)(=O)N1Cc2ccccc2CC1C(=O)OCC(=O)Nc1ccc(SC(F)F)cc1 (centres undefined)	CYP2C9 inhib 93.1, CYP2C19 inhib 77.8
Cc1ccc(S(=O)(=O)Nc2ccc(-c3nnc(SCC#N)n3C)cc2)cc1	none
Cc1ccc(CCNC(=O)C2CCCN(S(=O)(=O)c3cccs3)C2)cc1 (centres undefined)	CYP2C9 inhib 72
O=P(OC1CCCCC1)(OC1CCCCC1)C(O)c1ccccc1 (centres undefined)	CYP2C9 inhib 55, CYP2C19 inhib 65
CCC(C(=O)c1ccc(O)cc1)c1ccccc1 (centres undefined)	CYP2C19 inhib 52.0
CCC1(C)Cc2c(sc3nc4n(c(=O)c23)CCS4)CO1 (centres undefined)	CYP2C9 inhib 51.1, CYP2C19 inhib 63.9
O=C(NNc1ncc(C(F)(F)F)cc1Cl)c1c(Cl)cccc1Cl	CYP2C9 act 2.4
CC(C)NC(=O)c1cc(-c2ccco2)nn1-c1ccc(Cl)cc1	none (no result: CD11b adhes inh, CD11b adhes enh)
COc1ccccc1NC(=O)c1ccccc1NS(=O)(=O)N1CCCC1	none
Cc1ccccc1NS(=O)(=O)c1ccc(OCC(=O)NCc2cccnc2)cc1	none (no result: CYP2C9 inhib, CYP2C19 inhib, CYP2C19 act, CYP2C9 act)
Cc1ccc(NC(C(N)=O)c2c(C)[nH]c(=O)[nH]c2=O)cc1 (centres undefined)	none
CC(C)c1nnc(NC(=O)CCC(=O)N2CCN(C3c4ccccc4-c4ccccc43)CC2)s1	none (no result: CYP2C9 inhib, CYP2C19 inhib, CYP2C19 act, CYP2C9 act)
CCCc1cc(C(=O)N2CCN(c3ccccc3C)CC2)cs1	CYP2C9 inhib 65.5, CYP2C19 inhib 69.2
Cc1ccccc1NC(=O)CC1SC(=NC2CCCCC2)NC1=O (centres undefined)	CYP2C9 inhib 67
CSCC[C@H](NC(=O)OC(C)(C)C)c1nnc(SCC(N)=O)o1	none
COc1cccc(N2CCN(CC(=O)c3c[nH]c4ccc(OC)cc34)CC2C)c1 (centres undefined)	CYP2C9 inhib 50
O=C(CSc1ccccc1Cl)N1CCC(c2nc3ccccc3s2)CC1	none
COc1ccc(CCNC(=O)CSc2ccc3ccccc3c2)cc1OC	none (no result: CYP2C9 inhib, CYP2C19 inhib, CYP2C19 act, CYP2C9 act)
CCSc1ccccc1C(=O)Nc1cccc(OC)c1	none
COc1cccc(C2C(C#N)=C(N)OC(C(C)(C)C)=C2C#N)c1 (centres undefined)	CYP2C9 inhib 94.0, CYP2C19 inhib 84.9
CCOC(=O)CCC(=O)N1CCOCCOCCN(C(=O)CCC(=O)OCC)CCOCCOCC1	none
C/C(N)=C(/C#N)C(=O)CSc1n[nH]c(-c2ccccc2Br)n1	CYP2C19 inhib 97.0
COc1ccc(-n2c(-c3ccc(F)cc3)cnc2SCC(=O)NCc2ccco2)cc1	CYP2C9 inhib 94, CYP2C19 inhib 92
CCOC(=O)c1cnn(-c2nc(-c3cccc(F)c3)cs2)c1C(F)(F)F	CYP2C9 inhib 72.1 (no result: CD11b adhes inh, CD11b adhes enh)
O=c1[nH]c(CN2CCN(Cc3ccc4c(c3)OCO4)CC2)nc2sc3c(c12)CCC3	none
COc1ccc(CCN(C(=O)c2cccc(F)c2)C2CC(=O)N(c3ccc(OC)cc3)C2=O)cc1 (centres undefined)	CYP2C9 inhib 53.3, CYP2C19 inhib 67.4
CCOC(=O)c1sc(NN=C(C(=O)OC)C(=O)OC)c(C(=O)OCC)c1C	none (no result: CYP2C9 inhib, CYP2C19 inhib, CYP2C19 act, CYP2C9 act)
Cc1cc(NC(=O)CSc2nc3ccccc3c(=O)n2CCCC(=O)NCc2ccco2)n[nH]1	CYP2C9 inhib 71, CYP2C19 inhib 84 (no result: CD11b adhes inh, CD11b adhes enh)
CCCCC(=O)NC(Nc1nc(C2CC2)cs1)(C(=O)OCC)C(F)(F)F (centres undefined)	CYP2C19 inhib 63 (no result: CD11b adhes inh, CD11b adhes enh)
COc1ccc(Nc2nc(C)cc(C)c2C#N)cc1OC	none
Cc1ccccc1OCc1nnc(SCC(=O)Nc2ccc3c(c2)OCO3)n1C	CYP2C19 inhib 76.0
COc1cc(C2C(C#N)=C(N)Oc3cc(O)ccc32)cc2c1OCO2 (centres undefined)	CYP2C9 inhib 91, CYP2C19 inhib 93
CC(CN1CCN(c2ccccc2)CC1)c1ccccc1 (centres undefined)	none
Nn1c(=O)c2ccccc2n2c(SCc3ccc(C(F)(F)F)cc3)nnc12	CYP2C9 inhib 50.1
COc1ccc(N(C(=O)c2cccc([N+](=O)[O-])c2)S(=O)(=O)c2ccc3c(c2)n(C)c(=O)n3C)cc1	none
O=C1C=C(NCc2ccncc2)CC(c2ccccc2)C1 (centres undefined)	CYP2C19 inhib 95.7
CC(C)n1c(O)c(N=NC(=O)Cn2ccc(C(F)(F)F)n2)c2ccccc21	none (no result: CYP2C9 inhib, CYP2C19 inhib, CYP2C19 act, CYP2C9 act)
CCOC(=O)C(Cc1ccccc1)C(=O)Nc1ccc(NC(=O)C(Cc2ccccc2)C(=O)OCC)cc1 (centres undefined)	none (no result: CYP2C9 inhib, CYP2C19 inhib, CYP2C19 act, CYP2C9 act)
CC(=O)N1CCN(CCN=CC2=C(O)CC(c3cccs3)CC2=O)CC1 (centres undefined)	none
C=CCSc1nnc2nc3[nH]c4c(C)cccc4c3nn12	none (no result: CD11b adhes inh, CD11b adhes enh)
CC(=O)Oc1ccc2c(c1)c(C(C)=O)c(C)n2C	none
CS(=O)(=O)N(Cc1ccccc1)c1ccccc1C(=O)N1CCN(c2ccccc2)CC1	CYP2C9 inhib 72.2, CYP2C19 inhib 94.4
CC(C)OCCCNC(=O)NC12CC3CC(CC(C3)C1)C2	CYP2C19 inhib 57.0
COC(=O)c1c(-c2cccs2)csc1NC(=O)c1cccnc1	CYP2C9 inhib 100, CYP2C19 inhib 100
Cc1cc([N+](=O)[O-])c2[nH]c(C(=O)N/N=C/c3ccccc3C(=O)O)c(-c3ccccc3)c2c1	none (no result: CD11b adhes inh, CD11b adhes enh)
COc1cccc(NS(=O)(=O)c2ccc(Br)s2)c1	CYP2C9 inhib 84.2, CYP2C19 inhib 100.0
Cc1cc([N+](=O)[O-])nn1CC(=O)NCc1cccs1	none
COc1cc2c(cc1OC)-c1cc(N3CCCc4ccccc43)nc(=O)n1CC2	CYP2C9 inhib 69.3, CYP2C19 inhib 59.9
CC(C)C(c1nnnn1Cc1ccc2c(c1)OCO2)N1CCN(c2ccccc2)CC1 (centres undefined)	none
O=C(O)CCCCCNC(=O)c1ccccc1	none
Cc1nc2ccc(NC(=O)Cc3ccc4c(c3)OCCO4)cc2s1	none (no result: CYP2C9 inhib, CYP2C19 inhib, CYP2C19 act, CYP2C9 act)
